CBFb-RUNX1 inh – qHTS Assay for Compounds Blocking the Interaction Between CBF-beta and RUNX1 for the Treatment of Acute Myeloid Leukemia; Runt-related transcription factor 1 (Homo sapiens) + Core-binding factor subunit beta …; AlphaScreen CBFb-His/RUNX1-biotin binding, biochemical; Potency, µM (series often up to 59.8 µM), most hits filed as inhibitors; 230,000 tested, under 10 active; AID 1477, 2009
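Inhibition was taken as any reduction in AlphaScreen signal from the CBF-beta–RUNX1 pair (His and biotin tags, 30 nM each), measured after compound (15 min) and bead (90 min) incubations at room temperature.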
HttQ103 aggreg – qHTS Multiplex Assay to Identify Dual Action Probes in a Cell Model of Huntington: Aggregate Formation (GFP); actives 1.1% (n = 220,000); Potency, µM (titrated, usually from 46.1 µM), actives largely listed as inhibitors; PC12 HttQ103-GFP aggregates, Acumen cytometry, 40 h; also: nearly all actives have a fitted effect of over 60% in size
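PC12 cells stably carrying ecdysone-inducible HTT exon 1 Q103–GFP were induced with tebufenozide (100 nM final) and treated with library compounds in titration. GFP aggregates in lysates were counted by laser scanning cytometry.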
ALDH1A1 inh – qHTS Assay for Inhibitors of Aldehyde Dehydrogenase 1 (ALDH1A1) | Aldehyde dehydrogenase 1A1 (Homo sapiens), P00352 | Purified ALDH1A1, NADH fluorescence, propionaldehyde substrate | Potency, µM (titrated, usually from 75.3 µM), hits mostly inhibitors | actives 7.3% (n = 220,000) | AID 1030, 2008; active = well fitted inhibition curve with a large enough effect, not every such curve was filed as active; inconclusive = small, poorly fitted or top-dose-only effect, or another doubt; inactive = no such curve, though single readings can be large or run the other way
Target sequence (P00352 whole entry, looked up): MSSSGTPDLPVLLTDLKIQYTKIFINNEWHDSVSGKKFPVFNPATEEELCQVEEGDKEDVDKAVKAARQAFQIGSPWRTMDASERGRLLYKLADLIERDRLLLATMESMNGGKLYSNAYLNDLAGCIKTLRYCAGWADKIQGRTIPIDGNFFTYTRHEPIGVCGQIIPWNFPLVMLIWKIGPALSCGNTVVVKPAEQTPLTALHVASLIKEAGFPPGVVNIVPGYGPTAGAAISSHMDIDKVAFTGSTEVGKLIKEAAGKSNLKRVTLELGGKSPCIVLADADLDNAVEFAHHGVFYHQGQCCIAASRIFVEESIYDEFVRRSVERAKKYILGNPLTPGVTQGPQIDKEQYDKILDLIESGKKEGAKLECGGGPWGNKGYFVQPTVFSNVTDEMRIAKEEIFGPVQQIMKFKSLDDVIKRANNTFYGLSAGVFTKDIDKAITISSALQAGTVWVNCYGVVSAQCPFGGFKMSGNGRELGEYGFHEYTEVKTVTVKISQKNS
HTT cytoprotect – qHTS Multiplex Assay to Identify Dual Action Probes in a Cell Model of Huntington: Cytoprotection (ATP); Potency, µM (doses to about 56.4 µM), hits mostly activators; actives 0.14% (n = 230,000); PC12 HTT-Q103 induced, cytoprotection, ATP luminescence, 40 h; also: nearly all actives have a fitted effect of over 45% in size
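Compounds added alongside 100 nM tebufenozide, which induces toxic Q103 huntingtin exon 1-GFP in stable PC12 cells; surviving cells quantified by luminescent ATP measurement. Medium: phenol red-free DMEM, 5% equine and 5% calf serum.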
PNC inhibitor – High Content Assay for Compounds that inhibit the Assembly of the Perinucleolar Compartment. PC3M PTB-GFP, PNC prevalence imaging, 16 h; stronger effect = lower value. activity change (PNC), negative = inhibition, % at 10 µM. actives 3.1% (n = 140,000);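 active = readout at or below -70, meaning at least 70% loss of cells showing the perinucleolar compartment, a nuclear body marking cancer cells; inconclusive = readout between -30 and a set limit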
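Read-out is percentage of cells bearing a perinucleolar compartment, from automated 20x imaging of fixed, Hoechst-stained PC3M PTB-GFP cells. Cells were seeded 4 h, then exposed 16 h to compound (23 nl of library stock) in duplicate plates.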
HPGD block – qHTS Assay for Inhibitors of HPGD (15-Hydroxyprostaglandin Dehydrogenase); 15-hydroxyprostaglandin dehydrogenase [NAD(+)] (Homo sapiens), P15428; purified HPGD, NADH fluorescence kinetic, PGE2 substrate; Potency, µM, actives largely listed as inhibitors; actives 4.3% (n = 150,000); AID 894, 2007; active = well fitted inhibition curve with a large enough effect, not every such curve was filed as active; inconclusive = small, poorly fitted or top-dose-only effect, or another doubt; inactive = no such curve, though single readings can be large or run the other way
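20 nM HPGD preincubated 15 min at room temperature with compound in 50 mM Tris-HCl pH 8, 0.01% Tween 20. Started with 1 mM NAD+ and 30 uM prostaglandin E2; NADH fluorescence (360/450 nm) read 5 times over 30-s intervals, last minus first.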
Numbers stand for hits; – = inactive; ? = inconclusive; · = no result given; [ ] = another dose, or the depositor's remark. In the library only some 11% were active in any assay of this set; here they are far more common. Unless noted, calls follow the shape of the dose curve; as a rule, active = well fitted curve in the direction sought with a large enough effect; inconclusive = small, poorly fitted or top-dose-only effect, or another doubt; inactive = no such curve, though single readings can be large; an effect the other way counts as inactive or inconclusive.

SMILES	CBFb-RUNX1 inh	HttQ103 aggreg	ALDH1A1 inh	HTT cytoprotect	PNC inhibitor	HPGD block
CC(NC(=S)NCCCN1CCOCC1)C12CC3CC(CC(C3)C1)C2 (configuration not stated)	–	–	–	–	·	·
CCC(c1nnnn1Cc1ccccc1)N1CCN(C(=O)c2ccco2)CC1 (configuration not stated)	–	–	6.3µM	–	?	–
Cc1cccc(C)c1NC(=O)N1CCN(C2CCCCC2)CC1	–	–	–	–[1.9 µM]	–	–
C[N+]1(CCC(=O)c2ccco2)CC2CCC(CC2)C1 (configuration not stated)	·	·	–[13.5 µM]	–[10 µM]	·	–
Cc1ccccc1CN1C(=O)C(O)(CC(=O)c2ccncc2)c2ccccc21 (configuration not stated)	–	–	0.112µM	–	–	–
Cc1cccc(NC(=S)NC(=O)CCc2ccccc2)c1C	–	–[9.22 µM]	13µM	–	–	–
CCN1CCN(CCOc2cccc(Cl)c2Cl)CC1	–	–[9.22 µM]	8.91µM	–[10 µM]	·	·
COC(=O)/C=C/C(=O)Nc1cccnc1	–	?	–	–	–	·
c1ccc(Cn2c3ccccc3c3nnc(SCCN4CCCCC4)nc32)cc1	–	–[9.22 µM]	?	–[10 µM]	·	·
CCNc1sc(S(C)(=O)=O)nc1S(=O)(=O)c1ccc(Cl)cc1	–	–	–	–	·	·
O=C(Nc1ccc(Cl)cc1)NC1CCCCC1Cc1ccco1 (configuration not stated)	–	?	–	–	–	–
COCCCNCCOc1ccc(C)cc1[N+](=O)[O-]	–	–	?	–[10 µM]	–	–
CCCn1cc(NC(=O)c2cc3n(n2)C(C(F)(F)F)CC(c2ccccc2)N3)cn1 (configuration not stated)	–	–	–	–	-87	–
CCOP(=O)(OCC)C(C#N)=C1SCN(c2ccc(Cl)cc2)CS1	–	–	–	–[10 µM]	–	20µM
O=C(CNc1ccc(Cl)cc1)c1ccc(Br)cc1	–	–	10µM	·	·	·
COc1ccc(S(=O)(=O)Nc2ccccc2C(=O)NC(C)(C)C)cc1OC	–	–	?	–	-112	?
CCOC(=O)c1c(-c2cccs2)csc1NC(=O)CSc1ncn[nH]1	–	–	20µM	–[0.074 µM]	?	?
CN(C)CCCC(=O)c1ccc2c(c1)OCO2	–	–	–	–	–	–
COc1ccc(/C=N/NC(=O)c2ccc(NC(=O)c3cccc([N+](=O)[O-])c3)cc2)c(OC)c1	–	–	?	–	·	·
NC(=O)C1(N2CCCCC2)CCN(CC(=O)Nc2ccccc2-c2ccccc2)CC1	–	–	3.98µM	–	?	–
O=C(O)c1ccccc1N/N=C/c1cc(Br)cc(Br)c1O	–	–[9.22 µM]	·	–[10 µM]	·	·
CNC(=O)c1cc2cc(OC)ccc2oc1=N	–	–	?	–	–	?
COc1cccc(-c2cncnc2NCc2cccs2)c1	·	·	?	–	·	·
CCN(CC)S(=O)(=O)c1cc(NS(=O)(=O)c2cccc(Cl)c2)ccc1C	–	–	18µM	–[10 µM]	–	–
CCC(=O)NC(=S)Nc1ccc2oc(-c3ccc(OC)cc3)nc2c1	–	–	–	–	·	·
SMILES	CBFb-RUNX1 inh	HttQ103 aggreg	ALDH1A1 inh	HTT cytoprotect	PNC inhibitor	HPGD block
O=C(CN1CCN(CC(=O)c2ccc(F)cc2)CC1)Nc1ccccc1Cl	–	–	2.24µM	–	–	?
COc1ccc(/C=C2\N=C(C)OC2=O)cc1[N+](=O)[O-]	–	–[9.22 µM]	17.8µM	–[10 µM]	·	·
Cc1nc2sc3c(c2c2nnc(SCC(=O)NCc4ccco4)n12)CCCC3	–	–	14.1µM	–[10 µM]	–	28.2µM
CC(C)CO/N=C1/C[C@@H](O)[C@@H](O)[C@@H]2[C@@H]3C(=O)N(C4CCCCC4)C(=O)[C@H]3CC[C@@H]12	–[13.1 µM]	·	–[13.5 µM]	–[10 µM]	·	·
O=S(=O)(CCc1ccccc1)c1nnnn1-c1ccccc1	–	·	–	?	·	–
NC(=O)C1(N2CCCCC2)CCN(C(=O)CSc2nc3ccccc3o2)CC1	·	·	·	–[0.074 µM]	·	·
O=C(c1cccc(F)c1)N(Cc1nc2ccccc2c(=O)[nH]1)C1CCCC1	–	–[9.22 µM]	–	–[10 µM]	·	·
Nc1nonc1C(=Nc1ccccc1)NO	–	–	–	–[0.074 µM]	–	–
CNC(=O)NC(=O)COC(=O)CCCSc1nc2ccccc2s1	–	–	–	–[10 µM]	–	–
O=C(O)C1=C/C(=C(/c2ccccc2)c2cc(C(=O)O)c(O)c3ccccc23)c2ccccc2C1=O	·	·	–[13.5 µM]	–[10 µM]	·	–
COc1ccc(OC)c2c1C(=O)c1ccccc1C2=O	–	–	7.9µM	–	–	–
CCCc1nnc(SCC(=O)Nc2ccc(OC)cc2)n1N	–	–	?	–[0.074 µM]	–	–
CC(=O)OC[C@@H]1O[C@@H](Oc2cc(OC(C)=O)c3c(=O)cc(-c4ccc(OC(C)=O)c(OC(C)=O)c4)oc3c2)[C@H](OC(C)=O)[C@H](OC(C)=O)[C@@H]1OC(C)=O	·	·	·	–	·	·
CCOC(=O)N1CCC(N2C(=O)c3ccc(C(=O)NCc4ccco4)cc3C2=O)CC1	–	–	12µM	–	-119	–
CCOC(=O)c1ccc(NC2OC(=O)c3ccccc32)cc1 (configuration not stated)	–	–	–	–[10 µM]	-94	–
CCOc1ccc(NC2c3ccccc3C(=O)N2Cc2ccco2)cc1 (configuration not stated)	–	–	5.6µM	–	–	–
Cn1cccc1CC(=O)N/N=C/C=C/c1ccco1	–	–	–	–[10 µM]	?	16µM
COC(=O)c1c(NC(=O)CSc2nnc(C)c(=O)[nH]2)sc(C)c1C	–	–	?	–	·	·
CC1OC(OC2C(CO)OC(OC3C(CO)OC(O)C(O)C3O)C(O)C2O)C(O)C(O)C1NC1C=C(CO)C(O)C(O)C1O (configuration not stated)	–	·	?	–	·	–
COc1ccc(CN(CCC(c2ccccc2)c2ccco2)C(=O)c2ccco2)cc1 (configuration not stated)	–	–	7.9µM	?	–	28µM
CC(C(=O)N1CCN(C2c3ccccc3-c3ccccc32)CC1)N1C(=O)c2ccccc2C1=O (configuration not stated)	–	–	–	–[10 µM]	–	–
